{"source": "PubChem BioAssay (NCATS)", "note": "Where “and” joins values, the source holds several entries; their conditions need not be identical. Equal values may be shown once. Values without a mark were called inactive. Records with an inconclusive call do not appear. A call without a number means that no potency is given here. Calls of active or inactive are those of the source. Unless noted, the call rests on the fitted dose curve; in most records, active means well fitted curve in the direction sought with a large enough effect; inconclusive means small, poorly fitted or top-dose-only effect, or another doubt; inactive means no such curve, though single readings can be large; an effect the other way counts as inactive or inconclusive.", "data": [{"molecular_target": "Cytochrome P450 2C19 (Homo sapiens) (UniProt P33261)", "sequence (P33261 whole entry, looked up)": "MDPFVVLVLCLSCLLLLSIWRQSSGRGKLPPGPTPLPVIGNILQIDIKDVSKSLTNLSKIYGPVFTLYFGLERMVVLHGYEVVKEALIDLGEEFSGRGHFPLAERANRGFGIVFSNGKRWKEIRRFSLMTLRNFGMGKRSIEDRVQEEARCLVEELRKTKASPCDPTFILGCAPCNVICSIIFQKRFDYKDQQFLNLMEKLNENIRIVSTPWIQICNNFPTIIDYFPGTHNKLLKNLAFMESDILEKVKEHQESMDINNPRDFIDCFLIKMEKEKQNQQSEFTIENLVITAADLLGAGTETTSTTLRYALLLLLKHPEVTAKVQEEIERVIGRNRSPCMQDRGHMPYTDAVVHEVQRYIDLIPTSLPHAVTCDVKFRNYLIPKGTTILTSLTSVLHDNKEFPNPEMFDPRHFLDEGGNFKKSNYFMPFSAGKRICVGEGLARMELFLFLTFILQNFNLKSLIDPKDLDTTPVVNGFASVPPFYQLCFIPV", "experiment": "qHTS Assay for Inhibitors and Substrates of Cytochrome P450 2C19 (AID 899); further: nearly all actives have a fitted effect of over 60% in size; further: potency means the concentration at half of the fitted maximal effect", "conditions": "recombinant CYP2C19, luciferin-H EGE luminescence; series mostly up to 57.1 µM", "method_in_brief": "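Luminescence readout of luciferin formed from 10uM Luciferin-H EGE (KM level) by 5 nM CYP2C19 in 50mM KPO4. 60 min NADPH-driven reaction at 37C after 10 min compound preincubation; data scaled to 57uM ketoconazole inhibition.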", "values": [{"smiles": "FC(F)(F)c1ccccc1-c1ccc2ncnc(N3CCOCC3)c2c1", "Potency": "0.631 µM (active)"}, {"smiles": "CN(C)C(=O)c1ccc(-c2nc(N(C)C)c3ccccc3n2)cc1", "Potency": "inactive"}, {"smiles": "COc1ccccc1-c1nccc(NCc2ccccc2)n1", "Potency": "7.94 µM (active)"}, {"smiles": "COc1ccccc1CNc1ncnc2ccc(-c3cccc(C#N)c3)cc12", "Potency": "5.01 µM (active)"}]}, {"test_system": "not listed separately", "experiment": "Confirmation and Secondary Assay for Modulators of Hemoglobin Beta Chain Splicing at IVS2 654 locus (AID 910);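 further: HeLa cells stably carrying EGFP split by mutant beta-globin IVS2-654 intron; per-well total GFP intensity by laser scanning cytometry after 2-day treatment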", "conditions": "HeLa EGFP-654 splicing reporter, GFP fluorescence, 48 h; series mostly up to 38.3 µM", "method_in_brief": "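Readout: per-well total peak green fluorescence (488 nm ex, 500–520 nm em) from objects 5–250 µm, reflecting correct splicing of an EGFP-654 reporter. Compounds were applied for 2 days at 37 °C to overnight-plated HeLa EGFP-654 cells; controls were DMSO and 500 nM IVS2-654 PNA.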", "values": [{"smiles": "C[N+](C)(C)CC(O)CC(=O)O", "note": "(stereo unspecified)", "Potency": "inactive"}, {"smiles": "COc1ccc2ccc(=O)oc2c1", "Potency": "inactive"}, {"smiles": "COc1cc2c(cc1OC)C1Cc3ccc(OC)c(OC)c3CN1CC2", "note": "(stereo unspecified)", "Potency": "inactive"}, {"smiles": "O=C(/C=C/c1ccc(O)c(O)c1)OC(Cc1ccc(O)c(O)c1)C(=O)O", "note": "(stereo unspecified)", "Potency": "inactive"}, {"smiles": "O=c1ccc2ccc(O)cc2o1", "Potency": "inactive"}, {"smiles": "CN1C(CC(=O)c2ccccc2)CCCC1CC(O)c1ccccc1", "note": "(stereo unspecified)", "Potency": "inactive"}, {"smiles": "CN(C)C(=O)c1ccc(-c2nc(N(C)C)c3ccccc3n2)cc1", "Potency": "inactive"}, {"smiles": "CC(C)(S)[C@H](N)C(=O)O", "Potency": "inactive"}, {"smiles": "C=C[C@](C)(O)CCC=C(C)C", "Potency": "inactive"}, {"smiles": "COS(C)(=O)=O", "Potency": "inactive"}, {"smiles": "CC1=CC(=O)CC(C)(C)C1(O)/C=C/C(C)=C\\C(=O)O", "note": "(stereo unspecified)", "Potency": "inactive"}, {"smiles": "CC1(C)SC2C(NC(=O)Cc3ccccc3)C(=O)N2C1C(=O)O", "note": "(stereo unspecified)", "Potency": "inactive"}, {"smiles": "C=C(NC(=O)C(=C)NC(=O)c1csc(C2=NC3c4csc(n4)C4NC(=O)c5csc(n5)C(C(C)(O)C(C)O)NC(=O)C5CSC(=N5)C(=CC)NC(=O)C(C(C)O)NC(=O)c5csc(n5)C3(CC2)NC(=O)C(C)NC(=O)C(=C)NC(=O)C(C)NC(=O)C(C(C)CC)NC2C=Cc3c(C(C)O)cc(nc3C2O)C(=O)OC4C)n1)C(N)=O", "note": "(stereo unspecified)", "Potency": "inactive"}]}, {"test_system": "not listed separately", "experiment": "qHTS Assay for Identification of Small Molecule Agonists for Hypoxia Response Element Signaling Pathway (AID 914; active means well fitted activation curve with a large enough effect in the signal ratio, with a control signal flat, not every such curve was filed as active; the % refers to the signal ratio; further: potency means the concentration at half of the fitted maximal effect)", "conditions": "ME-180 HRE-bla reporter, beta-lactamase ratio, CoCl2, 17 h; activation: hits give high values", "method_in_brief": "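Read-out: CCF4 FRET ratio of 460nm to 530nm emission (excitation 405nm) after 2.5 hours at room temperature, taken from HRE-bla ME-180 cells that had been exposed to compound and EC50 CoCl2 for 17 hours.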", "values": [{"smiles": "CN1CCN(c2ccnc(-c3ccc(N(C)C)cc3)n2)CC1", "activation": "1.71%"}, {"smiles": "COc1ncc2nc(-c3cccs3)c(=O)n(C)c2n1", "Potency": "2.51 µM (active)"}, {"smiles": "C[C@@H]1CCC[C@H](C)N1NC(=O)c1ccc(Cl)c(S(N)(=O)=O)c1", "activation": "-10.1% and -0.309%"}]}, {"test_system": "not listed separately", "experiment": "Cell Viability - LYMP2-001 (AID 921); further: nearly all actives have a fitted effect of over 70% in size", "conditions": "LYMP2-001 lymphoblastoid cell viability; series mostly up to 92.2 µM", "method_in_brief": "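CellTiter-Glo luminescence (intracellular ATP) after 24 hr compound exposure at 37 C, 2500 lymphoblastoid cells/well in complete medium. AC50 fitted with standard Hill equation; tetraoctylammonium bromide positive control.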", "values": [{"smiles": "Cc1occc(=O)c1O", "outcome": "inactive"}, {"smiles": "C=C(C)[C@H]1CC=C(C)C(=O)C1", "outcome": "inactive"}, {"smiles": "COS(C)(=O)=O", "outcome": "inactive"}, {"smiles": "CC1=CC(=O)CC(C)(C)C1(O)/C=C/C(C)=C\\C(=O)O", "note": "(stereo unspecified)", "outcome": "inactive"}, {"smiles": "C=CC(C)(O)CCC=C(C)C", "note": "(stereo unspecified)", "outcome": "inactive"}]}, {"test_system": "not listed separately", "experiment": "Confirmation and Secondary Assay for Modulators of Hemoglobin Beta Chain Splicing at IVS2 705 locus (AID 930);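 further: HeLa cells stably expressing the EGFP-705 splicing reporter; GFP fluorescence per well restored by corrected splicing of the IVS2-705 intron in EGFP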", "conditions": "HeLa EGFP-705 splicing reporter, GFP fluorescence, 48 h; series mostly up to 38.3 µM", "method_in_brief": "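HeLa EGFP-705 reporter; 500 cells/well, o/n 37C 5% CO2; cpd 2 d; 488 ex/500-520 em laser scan; total peak GFP intensity/well. Ref: 500 nM […] antisense PNA.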", "values": [{"smiles": "C[N+](C)(C)CC(O)CC(=O)O", "note": "(stereo unspecified)", "outcome": "inactive"}, {"smiles": "COc1ccc2ccc(=O)oc2c1", "outcome": "inactive"}, {"smiles": "NC(Cc1c[nH]c2ccccc12)C(=O)O", "note": "(stereo unspecified)", "outcome": "inactive"}, {"smiles": "COc1cc2c(cc1OC)C1Cc3ccc(OC)c(OC)c3CN1CC2", "note": "(stereo unspecified)", "outcome": "inactive"}, {"smiles": "Cc1occc(=O)c1O", "outcome": "inactive"}, {"smiles": "O=C(/C=C/c1ccc(O)c(O)c1)OC(Cc1ccc(O)c(O)c1)C(=O)O", "note": "(stereo unspecified)", "outcome": "inactive"}, {"smiles": "O=c1ccc2ccc(O)cc2o1", "outcome": "inactive"}, {"smiles": "Oc1ccc2c(c1)OCC1(O)Cc3cc(O)c(O)cc3C21", "note": "(stereo unspecified)", "outcome": "inactive"}, {"smiles": "CN(C)C(=O)c1ccc(-c2nc(N(C)C)c3ccccc3n2)cc1", "outcome": "inactive"}, {"smiles": "CC(C)(S)[C@H](N)C(=O)O", "outcome": "inactive"}, {"smiles": "C=C[C@](C)(O)CCC=C(C)C", "outcome": "inactive"}, {"smiles": "COS(C)(=O)=O", "outcome": "inactive"}, {"smiles": "CC1=CC(=O)CC(C)(C)C1(O)/C=C/C(C)=C\\C(=O)O", "note": "(stereo unspecified)", "outcome": "inactive"}, {"smiles": "C=C(NC(=O)C(=C)NC(=O)c1csc(C2=NC3c4csc(n4)C4NC(=O)c5csc(n5)C(C(C)(O)C(C)O)NC(=O)C5CSC(=N5)C(=CC)NC(=O)C(C(C)O)NC(=O)c5csc(n5)C3(CC2)NC(=O)C(C)NC(=O)C(=C)NC(=O)C(C)NC(=O)C(C(C)CC)NC2C=Cc3c(C(C)O)cc(nc3C2O)C(=O)OC4C)n1)C(N)=O", "note": "(stereo unspecified)", "outcome": "inactive"}, {"smiles": "C#C[C@]1(O)CCC2C3CCC4=C(CCC(=O)C4)C3CC[C@@]21C", "note": "(stereo partly specified)", "outcome": "inactive"}, {"smiles": "O=c1cc(-c2ccc(O)cc2)oc2cc(O[C@H]3OC(CO)C(O)C(O)C3O)cc(O)c12", "note": "(stereo partly specified)", "outcome": "inactive"}]}, {"test_system": "not listed separately", "experiment": "MultiTox-Fluor Cytotoxicity Assay - LYMP1-001 - Dead Cells (AID 946)", "conditions": "LYMP1-001 lymphoblastoid cells, dead-cell protease fluorescence; series mostly up to 92.2 µM", "method_in_brief": "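Seed 2500 LYMP1-001 cells/well, incubate 5 hr at 37 C; add compound, 16 hr at 37 C; add MultiTox-Fluor reagent, 60 min RT; read dead-cell fluorescence Ex/Em=485/520. Normalize to DMSO and 15 uM tetraoctylammonium bromide.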", "values": [{"smiles": "Cc1occc(=O)c1O", "outcome": "inactive"}, {"smiles": "C=C(C)[C@H]1CC=C(C)C(=O)C1", "outcome": "inactive"}, {"smiles": "COS(C)(=O)=O", "outcome": "inactive"}, {"smiles": "CC1=CC(=O)CC(C)(C)C1(O)/C=C/C(C)=C\\C(=O)O", "note": "(stereo unspecified)", "outcome": "inactive"}, {"smiles": "C=CC(C)(O)CCC=C(C)C", "note": "(stereo unspecified)", "outcome": "inactive"}]}, {"test_system": "not listed separately", "experiment": "MultiTox-Fluor Cytotoxicity Assay - LYMP1-001 - Live Cells (AID 947)", "conditions": "LYMP1-001 lymphoblastoid cells, live-cell protease fluorescence viability; series mostly up to 92.2 µM", "values": [{"smiles": "Cc1occc(=O)c1O", "outcome": "inactive"}, {"smiles": "C=C(C)[C@H]1CC=C(C)C(=O)C1", "outcome": "inactive"}, {"smiles": "COS(C)(=O)=O", "outcome": "inactive"}, {"smiles": "CC1=CC(=O)CC(C)(C)C1(O)/C=C/C(C)=C\\C(=O)O", "note": "(stereo unspecified)", "outcome": "inactive"}, {"smiles": "C=CC(C)(O)CCC=C(C)C", "note": "(stereo unspecified)", "outcome": "inactive"}]}, {"test_system": "not listed separately", "experiment": "Cell Viability - LYMP1-002 - Assay at 16 hr (AID 948)", "conditions": "LYMP1-002 lymphoblastoid cell viability; series mostly up to 92.2 µM", "method_in_brief": "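LYMP1-002 human lymphoblastoid cells, 2500/well; 5 hr 37 C; cpd 16 hr 37 C; CellTiter-Glo 30 min RT; luminescence (ATP). Concentration-response, Hill-fit AC50. Pos ctrl tetraoctylammonium bromide.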", "values": [{"smiles": "Cc1occc(=O)c1O", "outcome": "inactive"}, {"smiles": "C=C(C)[C@H]1CC=C(C)C(=O)C1", "outcome": "inactive"}, {"smiles": "COS(C)(=O)=O", "outcome": "inactive"}, {"smiles": "CC1=CC(=O)CC(C)(C)C1(O)/C=C/C(C)=C\\C(=O)O", "note": "(stereo unspecified)", "outcome": "inactive"}, {"smiles": "C=CC(C)(O)CCC=C(C)C", "note": "(stereo unspecified)", "outcome": "inactive"}]}, {"test_system": "not listed separately", "experiment": "MultiTox-Fluor Cytotoxicity Assay - LYMP1-002 - Live Cells (AID 955)", "conditions": "LYMP1-002 lymphoblastoid live-cell protease fluorescence viability; series mostly up to 46.1 µM", "method_in_brief": "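Human lymphoblastoid LYMP1-002 cells, 2500/well in complete medium, rested 5 hr at 37 C, then exposed to compounds for 16 hr at 37 C. Live-cell protease cleavage of GF-AFC read by fluorescence (Ex/Em 405/510) after 60 min at room temperature; AC50 from Hill fits.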", "values": [{"smiles": "Cc1occc(=O)c1O", "outcome": "inactive"}, {"smiles": "C=C(C)[C@H]1CC=C(C)C(=O)C1", "outcome": "inactive"}, {"smiles": "COS(C)(=O)=O", "outcome": "inactive"}, {"smiles": "CC1=CC(=O)CC(C)(C)C1(O)/C=C/C(C)=C\\C(=O)O", "note": "(stereo unspecified)", "outcome": "inactive"}, {"smiles": "C=CC(C)(O)CCC=C(C)C", "note": "(stereo unspecified)", "outcome": "inactive"}]}, {"test_system": "not listed separately", "experiment": "MultiTox-Fluor Cytotoxicity Assay - LYMP1-002 - Dead Cells (AID 960); further: nearly all actives have a fitted effect of over 60% in size", "conditions": "LYMP1-002 lymphoblastoid cells, dead-cell protease fluorescence; series mostly up to 46.1 µM", "method_in_brief": "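Human lymphoblastoid cells (LYMP1-002), 2500/well in complete medium, were exposed to compounds for 16 hr at 37 C. Dead-cell protease activity was read as bis-AAF-R110 fluorescence (Ex/Em 485/520), normalized to DMSO and 15 uM tetraoctylammonium bromide; AC50 from Hill fits.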", "values": [{"smiles": "Cc1occc(=O)c1O", "outcome": "inactive"}, {"smiles": "C=C(C)[C@H]1CC=C(C)C(=O)C1", "outcome": "inactive"}, {"smiles": "COS(C)(=O)=O", "outcome": "inactive"}, {"smiles": "CC1=CC(=O)CC(C)(C)C1(O)/C=C/C(C)=C\\C(=O)O", "note": "(stereo unspecified)", "outcome": "inactive"}, {"smiles": "C=CC(C)(O)CCC=C(C)C", "note": "(stereo unspecified)", "outcome": "inactive"}]}]}
